Among all 190,000 compounds or so, about 4,000 (2.1%) were called active. This is one part of a sample in which actives are shown more often than they occur. Rule as the data show it: active = inhibition above about 58%; inactive = the rest, inconclusive results apart; tested in S. cerevisiae.

This assay can be described thus: growth inhibition of WT strain, primary screen, mitochondrial fusion inhibitor project, WT and mutant strains, chemical genetic (AID 1362). To be noted: mitochondrial fusion phenotypic screen, at 10 µM.
Setting [1] is: WT strain, growth inhibition, stronger effect = higher value.

The inhibition is the change of the read-out against control, counted positive when it falls. On to `OCCCC1CCCCN1Cc1nc(Cc2ccccc2Cl)no1` (configuration not stated), for which the inhibition runs as follows: under setting [1], -11.6% (inactive); (mutant strain inhibition) -5.21%.
The matching figures for `Cc1nn(Cc2ccccc2)c(C)c1C(=O)NCCN1C(=O)S/C(=C\c2ccc(F)cc2)C1=O`: 0.77% (inactive) and 0.61%.
Consider `O=C(CC(O)(C(F)(F)F)C(F)(F)F)Nc1ccc(Cl)c(Cl)c1`, for which the inhibition runs as follows: under setting [1], 84.6% (inactive); (mutant strain inhibition) 85.2%.
For `COCCN(CCOC)S(=O)(=O)c1ccc(/C(O)=C(\C#N)c2nc3ccccc3[nH]2)cc1`, the inhibition reads like this: under setting [1], -0.78% (inactive); (mutant strain inhibition) -1.8%.
In the case of `O=C(O)C1CC=CCC1C(=O)Nc1ccccc1C(=O)N1CCN(c2ccccc2)CC1` (configuration not stated), the inhibition was -12.3% (inactive) under setting [1] and -3.47% (mutant strain inhibition).
As for `Cc1ccc(NCc2n[nH]c(=S)n2-c2ccccc2)cc1Cl`, the inhibition by setting is: under setting [1], -7.14% (inactive); (mutant strain inhibition) 3.54%.
In the case of `COc1cc(C(=O)NCc2ccc(-n3cccc3)cc2)cc(OC)c1OC`, the inhibition was 4.37% (inactive) under setting [1] and -13.6% (mutant strain inhibition).
For the compound `Cc1nn(CC(=O)NCc2ccccn2)c(C)c1[N+](=O)[O-]`, the inhibition under setting [1] is -4.5% (inactive) and the inhibition (mutant strain inhibition) worked out at 4.36%.
As for `CCCCCNC(=O)c1cccnc1SCC(=O)Nc1ccccc1OC`, the inhibition is, setting by setting: under setting [1], -6.44% (inactive); (mutant strain inhibition) -24%.
Turning to `O=C(Nc1ccccc1Cl)/C(Cl)=C(\Cl)S(=O)c1ccccc1` (configuration not stated), the inhibition is, setting by setting: under setting [1], 95.8% (active); (mutant strain inhibition) 92.8%.
Regarding `c1ccc(CC2CCN(c3nc4ccccc4n4cnnc34)CC2)cc1`, the inhibition runs as follows: under setting [1], 55.9% (inactive); (mutant strain inhibition) 25.1%.
In the case of `COc1ccc(CN(C)C(=S)Nc2ccc(Cl)cc2Cl)cc1`, the inhibition was 22.4% (inactive) under setting [1] and 21.9% (mutant strain inhibition).
The like results for `COc1cccc(NC(=S)NCc2ccccn2)c1` were, in that order, -0.62% (inactive) and 6.49%.
For the compound `Cc1ccccc1NC(=O)NNC(=O)OC(C)(C)C`, the inhibition was -2.03% (inactive) under setting [1] and -7.53% (mutant strain inhibition).
Take `NS(=O)(=O)c1ccc(N2C(=O)C3C4CC(C(Br)C4Br)C3C2=O)cc1` (configuration not stated): the inhibition by setting is: under setting [1], -2.55% (inactive); (mutant strain inhibition) -12.2%.
The matching figures for `CCCn1nc(C(=O)N2CCCc3ccccc32)c2ccccc2c1=O`: 9.04% (inactive) and 8.88%.
With `Cc1nn(CCOc2ccc(Br)cc2)c(C)c1[N+](=O)[O-]`, the inhibition reads like this: under setting [1], 3.38% (inactive); (mutant strain inhibition) -3.33%.
In the case of `Cn1cccc1C(C#N)c1ccccc1C#N` (configuration not stated), the inhibition is, setting by setting: under setting [1], -2.23% (inactive); (mutant strain inhibition) -5.92%.
The like results for `CC1=NNC(=O)C1CCC(=O)N/N=C\c1ccc(Cl)c(Cl)c1` (configuration not stated) were, in that order, -6.04% (inactive) and 2.78%.
As for `COc1ccccc1Oc1ccc(S(=O)(=O)Nc2cccnc2)cc1`, the inhibition reads like this: under setting [1], 7.74% (inactive); (mutant strain inhibition) 7.52%.
The like results for `Cc1ccc2c(c1)C1CN(C)CCC1N2C(=O)c1ccccc1NS(=O)(=O)c1ccc(F)cc1C` (configuration not stated) were, in that order, -2.24% (inactive) and -7.82%.
The matching figures for `COC(=O)CSc1ccc2nnc(CCNS(=O)(=O)c3ccc(C)cc3)n2n1`: 8.31% (inactive) and 0.44%.
On to `COc1ccc(-c2nnc(SCC(=O)c3cccs3)o2)c(OC)c1`, for which the inhibition under setting [1] is 63.6% (active) and the inhibition (mutant strain inhibition) amounted to -1.8%.
On to `CCC(=O)c1ccc(OCC(O)CN2CCN(c3cccc(C(F)(F)F)c3)CC2)cc1` (configuration not stated), for which the inhibition under setting [1] is 10.7% (inactive) and the inhibition (mutant strain inhibition) was 17.1%.
With `CC(=O)Nc1ccc(-c2csc(NC=C3C(=O)OC(C)(C)OC3=O)n2)cc1`, the inhibition under setting [1] was -0.59% (inactive) and the inhibition (mutant strain inhibition) was determined as 17.6%.
As for `CC(=O)Nc1ccc(CN2CCN(Cc3ccc(F)c(F)c3)C(CCO)C2)cc1` (configuration not stated), the inhibition was 1.99% (inactive) under setting [1] and 5.61% (mutant strain inhibition).
The matching figures for `CS(=O)(=O)N1CCc2cc(C(=O)Nc3ccccc3)ccc21`: -2.67% (inactive) and -18.5%.
For `COc1ccccc1/C=N\Nc1cc(C)nc(-n2nc(C)cc2C)n1`, the inhibition under setting [1] was 69.1% (active) and the inhibition (mutant strain inhibition) is 28.4%.
On to `[O-][n+]1c2c(nn1-c1ccc(Cl)c(Cl)c1)-c1nonc1CC2`, for which the inhibition under setting [1] is 38% (inactive) and the inhibition (mutant strain inhibition) is 6.81%.
The like results for `COc1ccccc1CCNC(=O)CSc1nnc2ccc(-c3cccnc3)nn12` were, in that order, -7.72% (inactive) and 2.87%.
On to `O=C(COc1ccc(Cl)cc1)N1CCN(S(=O)(=O)c2ccc(Cl)cc2)CC1`, for which the inhibition is, setting by setting: under setting [1], -16.2% (inactive); (mutant strain inhibition) -6.77%.
Take `Cc1nnsc1C(=O)N/N=C/c1cccc(C(F)(F)F)c1`: the inhibition runs as follows: under setting [1], 36.2% (inactive); (mutant strain inhibition) 7.39%.
`CN(C)CCCN(C(=O)COc1ccccc1)c1nc2c(Cl)cccc2s1`: the inhibition under setting [1] is -5.71% (inactive) and the inhibition (mutant strain inhibition) is 13.3%.
As to `CS(=O)(=O)N(CC(=O)N1CCN(Cc2ccc3c(c2)OCO3)CC1)c1ccc2c(c1)OCO2`, the inhibition was -12% (inactive) under setting [1] and -4.62% (mutant strain inhibition).
For the compound `Cc1noc(COc2ccccc2OCc2onc(C)c2Cl)c1Cl`, the inhibition under setting [1] is 64% (active) and the inhibition (mutant strain inhibition) is 31.8%.
In the case of `CCC(C)(C)NC(=O)/C=C/c1cc(OC)c(OC)c(S(=O)(=O)N2CCc3ccccc32)c1`, the inhibition was 7.15% (inactive) under setting [1] and 8.01% (mutant strain inhibition).
As to `COc1cccc(NC(=O)COC(=O)CCOc2ccccc2OC)c1`, the inhibition was -0.47% (inactive) under setting [1] and -4.38% (mutant strain inhibition).
On to `CCCN(C(=O)CSc1nnnn1C)c1c(N)n(Cc2ccccc2)c(=O)[nH]c1=O`, for which the inhibition was -4.08% (inactive) under setting [1] and -15.2% (mutant strain inhibition).
The matching figures for `O=C(c1cc(Cl)cc(Cl)c1)N1CCC(=O)N(C(COCc2ccccc2)Cc2ccccc2)CC1` (configuration not stated): 71.4% (active) and 11.6%.
Turning to `O=C(COC(=O)c1c2c(nc3ccccc13)/C(=C\c1cccs1)CCC2)Nc1ccccc1Cl`, the inhibition reads like this: under setting [1], 15.8% (inactive); (mutant strain inhibition) 3.86%.
Regarding `CC(C)(c1ccccc1)c1ccc(OCCN)cc1`, the inhibition was 79.8% (active) under setting [1] and 43.4% (mutant strain inhibition).
For `Cc1ccc2[nH]c(=O)c(CN(CC3COCCO3)C(=O)Nc3ccccc3C)cc2c1` (configuration not stated), the inhibition is, setting by setting: under setting [1], -8.31% (inactive); (mutant strain inhibition) 8.92%.
Turning to `CCOC(=O)c1cnc(-n2nc(C)cc2C)nc1NNc1cc(C)nc(-c2ccccc2)n1`, the inhibition runs as follows: under setting [1], 62.1% (active); (mutant strain inhibition) -11.2%.
Turning to `CC(NC(=S)Nc1ccc(OC(F)F)cc1)c1ccc(F)cc1` (configuration not stated), the inhibition is 42.7% (inactive) under setting [1] and -13.6% (mutant strain inhibition).
Turning to `FC(F)(F)c1cc(-c2cccs2)nc(NCc2ccco2)n1`, the inhibition is 6.76% (inactive) under setting [1] and 7.71% (mutant strain inhibition).
The matching figures for `CCOC(=O)Cc1csc(SCC(=O)NC(C)C23CC4CC(CC(C4)C2)C3)n1` (configuration not stated): 59.2% (active) and 26.1%.
Turning to `O=C1/C(=C/c2cccs2)CCC1C1CCCC1` (configuration not stated), the inhibition is 9.28% (inactive) under setting [1] and 37.2% (mutant strain inhibition).
On to `Cc1cc(C)c(C2C3=C(Nc4c2c(C)nn4-c2ccccn2)c2ccccc2C3=O)c(C)c1` (configuration not stated), for which the inhibition is 78.7% (active) under setting [1] and 55% (mutant strain inhibition).
In the case of `CCN(C(=O)CN1CCN(Cc2ccccc2)CC1)c1c(N)n(Cc2ccccc2)c(=O)[nH]c1=O`, the inhibition was -4.65% (inactive) under setting [1] and 11.9% (mutant strain inhibition).
As for `CCCc1cc(-c2nc(-c3ccc(C)cc3)cs2)ccn1`, the inhibition is 77.9% (active) under setting [1] and 50.8% (mutant strain inhibition).
For `Cn1c(SCc2c(F)cccc2Cl)nnc1-c1cnccn1`, the inhibition is 4.78% (inactive) under setting [1] and -6.62% (mutant strain inhibition).

The values above are taken from PubChem BioAssay AID1362 (SRMLSC, 2008).
